This note sets out measurements from PubChem BioAssay (NCATS).

Inconclusive results are not listed. Active and inactive are the calls of the source. Unless noted, calls follow the shape of the full dose curve.

In assay [1] the target is Glucocorticoid receptor (Homo sapiens) (UniProt P04150). In words: qHTS assay for small molecule agonists of glucocorticoid receptor signaling (AID 588532; active = well fitted curve in the direction sought with a large enough effect in the signal ratio, with a control signal flat; the % refers to the signal ratio;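 also: 100% = dexamethasone at 0.1 µM and 0% = DMSO only wells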). The conditions noted are these: HeLa MMTV-bla, beta-lactamase ratio, agonist, 18 h; activation: stronger effect = higher value, percent of dexamethasone control, DMSO zero. The procedure, abridged: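 Titration series, up to 92 uM, applied to GRE-bla HeLa cells for 18 h at 37 C. Detection by CCF4 FRET substrate after 2 h at RT.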
Sequence of Glucocorticoid receptor (Homo sapiens) (P04150 whole entry, looked up): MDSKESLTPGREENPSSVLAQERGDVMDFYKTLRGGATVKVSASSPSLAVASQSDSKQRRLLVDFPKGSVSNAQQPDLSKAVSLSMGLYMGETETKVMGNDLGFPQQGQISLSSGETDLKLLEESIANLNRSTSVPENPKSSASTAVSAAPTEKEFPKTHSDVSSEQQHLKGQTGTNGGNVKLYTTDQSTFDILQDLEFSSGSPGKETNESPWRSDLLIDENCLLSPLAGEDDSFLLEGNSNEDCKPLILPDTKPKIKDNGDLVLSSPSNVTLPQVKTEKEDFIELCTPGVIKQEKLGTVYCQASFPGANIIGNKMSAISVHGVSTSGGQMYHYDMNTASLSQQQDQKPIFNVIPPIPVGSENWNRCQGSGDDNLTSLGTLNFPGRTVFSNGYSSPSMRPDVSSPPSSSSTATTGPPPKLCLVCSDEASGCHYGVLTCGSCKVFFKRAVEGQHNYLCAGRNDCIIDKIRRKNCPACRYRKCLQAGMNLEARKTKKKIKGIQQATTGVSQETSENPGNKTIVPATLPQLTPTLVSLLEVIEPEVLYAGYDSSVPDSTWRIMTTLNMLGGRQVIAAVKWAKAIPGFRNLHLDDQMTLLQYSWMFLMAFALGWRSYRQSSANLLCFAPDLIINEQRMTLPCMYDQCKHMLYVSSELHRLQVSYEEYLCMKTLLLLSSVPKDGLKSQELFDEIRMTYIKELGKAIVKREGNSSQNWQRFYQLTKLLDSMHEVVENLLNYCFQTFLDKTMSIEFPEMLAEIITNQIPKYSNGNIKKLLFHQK
Background: Quantitative high-throughput screening tests each substance at several concentrations.

Assay [2] can be described thus: qHTS assay for small molecule antagonists of peroxisome proliferator-activated receptor delta signaling (AID 588535).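 Also: cells co-treated with a PPAR-delta agonist as stimulator during compound exposure.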 The conditions noted are these: HEK293T PPARd-UAS-bla, beta-lactamase FRET ratio, 18 h; 460 nm channel. The procedure, abridged:
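Reporter: UAS-bla under PPAR-delta response element, HEK293T host. Medium: 2% charcoal/dextran FBS. Dosing: titration, 18 hrs, 37 C. Detection: CCF4, 2 hrs RT, 405 ex/460 and 530 em.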

The target in assay [3] is Peroxisome proliferator-activated receptor gamma (Homo sapiens) (UniProt P37231). The experiment in a line: qHTS assay for small molecule antagonists of peroxisome proliferator-activated receptor gamma signaling (AID 588537; active = well fitted inhibition curve with a large enough effect in the signal ratio, with a control signal flat, not every such curve was filed as active; the % refers to the signal ratio;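 also: reporter cells co-stimulated with 50 nM rosiglitazone agonist during compound treatment; % of control where 0% means no effect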). The procedure, abridged:
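We seeded GeneBLAzer HEK293 reporter cells at 3000 per well, allowed 6-6.5 h attachment at 37 C, then co-treated with test compound titrations and 50 nM rosiglitazone overnight (16 h). Inhibition was quantified from 460/530 nm emission ratios.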

Assay [4] deals with Vitamin D3 receptor (Homo sapiens) (UniProt P11473). The experiment in a line: qHTS assay for small molecule antagonists of vitamin D receptor signaling (AID 588541).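 Also: receptor activated by calcitriol during compound treatment; series mostly up to about 77 µM; % is scaled to controls: 0 for no effect and ±100 for the full control effect.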 An outline of the steps:
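VDR-UAS-bla HEK293T cells (2000/well, 2% charcoal-stripped FBS) were treated with titrated compounds plus 1-alpha,25-dihydroxyvitamin D3 (50 nM or 3 nM final) for 16 h at 37 C. CCF4 beta-lactamase fluorescence was read; Hill fits gave IC50.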

Assay [5] has the same target. The experiment in a line: qHTS assay for small molecule agonists of vitamin D receptor signaling (AID 588543).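 Also: 0% = DMSO basal and 100% = reference agonist control.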 An outline of the steps: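 Measured: β-lactamase reporter activity (CCF4, 405 nm excitation, 460/530 nm emission) in HEK293T VDR-UAS-bla cells after 16 h compound exposure at 37 °C. Normalization against 50 nM 1α,25-dihydroxyvitamin D3 and DMSO; Hill-fit EC50.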

A short description of assay [6]: qHTS assay for small molecule antagonists of retinoid X receptor alpha signaling (AID 588546; active = well fitted inhibition curve with a large enough effect in the signal ratio, with a control signal flat, not every such curve was filed as active; the % refers to the signal ratio;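 also: cells stimulated with 9-cis-retinoic acid as agonist; % is scaled to controls: 0 for no effect and ±100 for the full control effect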). The conditions noted are these: HEK293T RXRa-UAS-bla, beta-lactamase ratio, antagonist mode; measured here: W530 green channel, cytotoxicity proxy. The procedure, abridged:
(§1)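 Beta-lactamase reporter inhibition, read as CCF4 fluorescence ratio (ex 405, em 460/530 nm) after 2 h at RT. HEK293T UAS-bla cells, 2500/well, were stimulated with 9-cis-RA at 500 or 100 nM final alongside test compound for 18 h at 37 C.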

Assay [7] addresses Retinoic acid receptor RXR-alpha (Homo sapiens) (UniProt P19793). Described as above. The conditions noted are these: HEK293T RXRa-UAS-bla, beta-lactamase ratio, antagonist mode. The procedure, abridged:
as §1

A short description of assay [8]: qHTS assay for small molecule activators of the p53 signaling pathway (AID 651743; active = well fitted activation curve with a large enough effect in the signal ratio, not every such curve was filed as active; the % refers to the signal ratio; also: series mostly up to about 92 µM; % of control where 0% means no effect). The conditions noted are these: HCT-116 p53RE-bla, beta-lactamase FRET ratio, 16 h; activation: stronger effect = higher value. The procedure, abridged:
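Cell-based beta-lactamase reporter (p53 response elements, HCT-116 background). After a 5-hour preincubation, cells received compound for 16 hours at 37 C; substrate development ran 2 hours at room temperature.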

Assay [9] is described as follows: qHTS assay for environmental chemicals that activate the Aryl hydrocarbon Receptor (AhR) signaling pathway (AID 651777; active = well fitted curve in the direction sought with a large enough effect; an effect the other way counts as inactive or inconclusive; also: % of control where 0% means no effect; nearly all actives have a fitted effect of over 15% in size). The conditions noted are these: 1A2-DRE human hepatoma cells, luciferase, 24 h; activation: stronger effect = higher value. The procedure, abridged: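 Human hepatoma 1A2-DRE cells, stably carrying a dioxin response element and CYP1A2 promoter driving luciferase, were exposed to compounds for 24 hr at 37 C and 5% CO2. Luciferase signal was then read after 30 min One-Glo at room temperature.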

Assay [10] addresses Peroxisome proliferator-activated receptor alpha (Homo sapiens) (UniProt Q07869). In words: qHTS assay for small molecule agonists of the peroxisome proliferator-activated receptor alpha (PPARalpha) signaling pathway (AID 651778; active = well fitted curve in the direction sought with a large enough effect; an effect the other way counts as inactive or inconclusive; also: % of control where 0% means no effect). The conditions noted are these: PathHunter PPARalpha complementation, chemiluminescence, 6 h; max response: stronger effect = higher value. The procedure, abridged: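 Cells plated at 2,000/well and held overnight at 37 C, 5% CO2, then compound added by pin tool for 6 hr; after PathHunter detection reagent and 60 min at room temperature, chemiluminescence from enzyme complementation was read.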

Assay [11] is described as follows: qHTS assay for small molecule agonists of the antioxidant response element (ARE) signaling pathway measured by Nrf2-dependant transcriptional activity (AID 720636; active = well fitted curve in the direction sought with a large enough effect in the repeat runs; an effect the other way counts as inactive or inconclusive; also: % of control where 0% means no effect). The procedure, abridged:
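ARE-luc HepG2 cells carrying an Nrf2-responsive luciferase reporter were plated in medium with 1% dialyzed FBS, left 6 hr at 37 C to attach, then exposed to compound for 16 hr. Luciferase luminescence was read after ONE-Glo addition.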

Assay [12] in a line: qHTS assay for small molecule agonists of the antioxidant response element (ARE) signaling pathway measured by Nrf2-dependant transcriptional activity - cell viability counter screen (AID 720653; active = well fitted curve in the direction sought with a large enough effect in the repeat runs; an effect the other way counts as inactive or inconclusive; also: % is scaled to controls: 0 for no effect and ±100 for the full control effect). The conditions noted are these: ARE-bla HepG2 viability, CellTiter-Glo ATP luminescence, 16 h; max response: stronger effect = lower value. An outline of the steps:
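ARE-bla HepG2 cells (2,000/well) rested 5 hrs at 37C/5% CO2, then exposed to compounds in DMSO for 16 hrs. Viability was read in the same wells as intracellular ATP by luminescence, 30 min at room temperature after reagent addition.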

Assay [13] can be described thus: qHTS assay for cell viability of HEK293 cells (AID 743288; active = well fitted curve in the direction sought with a large enough effect; an effect the other way counts as inactive or inconclusive; also: % is scaled to controls: 0 for no effect and ±100 for the full control effect; nearly all actives have a fitted effect of over 50% in size). The conditions noted are these: ATP luminescence (CellTiter-Glo), 18 h; max response: stronger effect = lower value. The procedure, abridged: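 Luminescent ATP quantitation served as the viability read-out. Cells (parental HEK293, 2,000/well) received compounds after at least 5 h at 37 C and were exposed for 18 h before a 30 min room-temperature reagent step.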

Assay [14] is described as follows: qHTS assay for cell viability of the p53RE-bla HCT-116 cell line (AID 743292; active = well fitted curve in the direction sought with a large enough effect; an effect the other way counts as inactive or inconclusive; also: % is scaled to controls: 0 for no effect and ±100 for the full control effect; nearly all actives have a fitted effect of over 55% in size). An outline of the steps: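 CellSensor p53RE-bla HCT-116 cells, 4,000/well, preincubated 5 h at 37 C, then exposed to compounds in DMSO for 16 h at 37 C. Viability read as CellTiter-Glo luminescence (intracellular ATP) after 30 min at room temperature.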
In assay [15] the target is Nuclear receptor subfamily 1 group I member 2 (Rattus norvegicus) (UniProt Q9R1A7). The experiment in a line: qHTS assay for small molecule activators of the rat pregnane X receptor (rPXR) signaling pathway (AID 651751; call rule not given here; also: 0% is about no effect). The conditions noted are these: rPXR reporter cells, luciferase (One-Glo), 24 h.
Sequence of Nuclear receptor subfamily 1 group I member 2 (Rattus norvegicus) (Q9R1A7 whole entry, looked up): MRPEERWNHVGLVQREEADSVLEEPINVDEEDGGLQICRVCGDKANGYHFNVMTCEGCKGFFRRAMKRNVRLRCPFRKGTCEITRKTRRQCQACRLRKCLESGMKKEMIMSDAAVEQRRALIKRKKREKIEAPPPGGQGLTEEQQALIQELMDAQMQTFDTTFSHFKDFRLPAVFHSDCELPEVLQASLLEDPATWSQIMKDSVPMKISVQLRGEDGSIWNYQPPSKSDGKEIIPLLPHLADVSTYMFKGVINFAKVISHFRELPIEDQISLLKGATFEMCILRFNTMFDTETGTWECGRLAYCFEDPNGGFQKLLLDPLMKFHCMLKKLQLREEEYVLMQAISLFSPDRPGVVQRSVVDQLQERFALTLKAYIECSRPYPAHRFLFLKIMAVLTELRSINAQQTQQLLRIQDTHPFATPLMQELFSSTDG
In assay [16] the target is Peroxisome proliferator-activated receptor delta (Homo sapiens) (UniProt Q03181). The experiment in a line: qHTS assay for small molecule agonists of peroxisome proliferator-activated receptor delta signaling (AID 588534).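 Also: 0% = DMSO basal wells and 100% = positive control agonist at 10 µM.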 An outline of the steps: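 Cells carrying a PPAR-delta beta-lactamase reporter were treated with compounds for 18 h at 37 °C in agonist mode. CCF4 fluorescence was read after 2 h; EC50 and efficacy from Hill fits.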
Sequence of Peroxisome proliferator-activated receptor delta (Homo sapiens) (Q03181 whole entry, looked up): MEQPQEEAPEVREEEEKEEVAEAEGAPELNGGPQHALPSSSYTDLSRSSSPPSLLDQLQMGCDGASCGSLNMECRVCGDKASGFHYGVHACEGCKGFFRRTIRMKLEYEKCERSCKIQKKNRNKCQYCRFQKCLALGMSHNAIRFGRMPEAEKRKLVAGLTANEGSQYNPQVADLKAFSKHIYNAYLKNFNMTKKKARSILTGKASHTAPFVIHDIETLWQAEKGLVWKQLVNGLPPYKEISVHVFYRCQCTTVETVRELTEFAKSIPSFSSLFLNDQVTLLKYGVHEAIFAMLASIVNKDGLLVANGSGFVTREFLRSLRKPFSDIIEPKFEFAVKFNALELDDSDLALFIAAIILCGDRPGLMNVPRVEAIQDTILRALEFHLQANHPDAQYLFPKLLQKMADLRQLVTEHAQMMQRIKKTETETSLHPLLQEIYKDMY

For assay [17], the target named is Peroxisome proliferator-activated receptor gamma (Homo sapiens) (UniProt P37231). The experiment in a line: qHTS assay for small molecule agonists of peroxisome proliferator-activated receptor gamma signaling (AID 588536; active = well fitted curve in the direction sought with a large enough effect in the signal ratio, with a control signal flat, not every such curve was filed as active; the % refers to the signal ratio;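 also: 0% = DMSO basal wells and 100% = rosiglitazone at 2 µM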). The procedure, abridged: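 HEK293 UAS-bla reporter line, 1% charcoal/dextran FBS; titration, 16 h, 37 C; CCF4 loading 2 h RT; fluorescence 460/530 nm. Normalized to rosiglitazone 2 uM = 100%, DMSO = 0%.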
Sequence of Peroxisome proliferator-activated receptor gamma (Homo sapiens) (P37231 whole entry, looked up): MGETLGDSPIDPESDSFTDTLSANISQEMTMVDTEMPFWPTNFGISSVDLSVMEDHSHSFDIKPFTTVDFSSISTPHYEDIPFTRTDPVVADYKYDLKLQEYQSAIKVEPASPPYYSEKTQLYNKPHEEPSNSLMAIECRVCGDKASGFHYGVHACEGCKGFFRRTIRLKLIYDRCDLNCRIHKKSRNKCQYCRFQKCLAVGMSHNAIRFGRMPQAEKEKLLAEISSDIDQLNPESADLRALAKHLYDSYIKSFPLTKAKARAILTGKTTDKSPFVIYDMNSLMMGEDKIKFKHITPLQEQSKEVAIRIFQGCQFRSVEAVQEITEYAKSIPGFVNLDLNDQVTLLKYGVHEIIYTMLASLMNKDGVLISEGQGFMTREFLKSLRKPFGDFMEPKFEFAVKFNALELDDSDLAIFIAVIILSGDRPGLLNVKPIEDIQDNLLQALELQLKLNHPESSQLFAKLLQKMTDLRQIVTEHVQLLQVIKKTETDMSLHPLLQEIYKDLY

Assay [18] has as its target Retinoic acid receptor RXR-alpha (Homo sapiens) (UniProt P19793). The experiment in a line: qHTS assay for small molecule agonists of retinoid X receptor alpha signaling (AID 588544).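 Also: 0% = DMSO basal wells and 100% = reference agonist.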
The target of assay [19] is Thyroid hormone receptor beta (Homo sapiens) (UniProt P10828). In words: qHTS assay for small molecule agonists of thyroid hormone receptor beta signaling (AID 588545).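 Also: 0% = DMSO only and 100% = 10 nM T3.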 The procedure, abridged:
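TR-UAS-bla GripTite HEK 293 cells (2500/well, medium with 2% charcoal/dextran FBS) were treated in agonist mode for 18 h at 37 C, titrated. Beta-lactamase was read by CCF4 ratio after 2 h; normalized to 10 nM T3 (100%) and DMSO, Hill-fitted for EC50 and efficacy.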

The target is the same in assay [20]. In words: qHTS assay for small molecule antagonists of thyroid hormone receptor beta signaling (AID 588547; active = well fitted inhibition curve with a large enough effect in the signal ratio, with a control signal flat, not every such curve was filed as active; the % refers to the signal ratio;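 also: cells stimulated with 0.4 nM T3 agonist during compound exposure; series mostly up to about 77 µM; % is scaled to controls: 0 for no effect and ±100 for the full control effect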). The conditions noted are these: TR-UAS-bla HEK293, beta-lactamase ratio, antagonist mode, 18 h. The procedure, abridged:
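TR-UAS-bla GripTite HEK293 cells in 2% charcoal/dextran FBS medium were preincubated 4 h at 37 C, given compound (0.59 nM to 92 uM) plus 0.4 nM T3 (final) for 18 h, then CCF4 for 2 h at RT; Hill fit gave IC50.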

Sequence of Vitamin D3 receptor (Homo sapiens) (P11473 whole entry, looked up): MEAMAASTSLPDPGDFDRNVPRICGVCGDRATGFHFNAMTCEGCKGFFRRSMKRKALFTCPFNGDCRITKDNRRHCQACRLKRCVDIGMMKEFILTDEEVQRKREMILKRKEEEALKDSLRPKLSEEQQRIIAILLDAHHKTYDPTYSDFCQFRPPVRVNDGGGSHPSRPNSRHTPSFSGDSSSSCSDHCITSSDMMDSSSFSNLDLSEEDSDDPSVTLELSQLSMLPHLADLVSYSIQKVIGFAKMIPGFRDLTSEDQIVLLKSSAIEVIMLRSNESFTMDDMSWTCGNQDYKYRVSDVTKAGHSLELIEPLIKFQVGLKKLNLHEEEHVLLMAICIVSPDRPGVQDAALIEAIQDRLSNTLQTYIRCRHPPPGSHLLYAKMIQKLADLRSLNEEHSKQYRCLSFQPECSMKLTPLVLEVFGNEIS
Sequence of Retinoic acid receptor RXR-alpha (Homo sapiens) (P19793 whole entry, looked up): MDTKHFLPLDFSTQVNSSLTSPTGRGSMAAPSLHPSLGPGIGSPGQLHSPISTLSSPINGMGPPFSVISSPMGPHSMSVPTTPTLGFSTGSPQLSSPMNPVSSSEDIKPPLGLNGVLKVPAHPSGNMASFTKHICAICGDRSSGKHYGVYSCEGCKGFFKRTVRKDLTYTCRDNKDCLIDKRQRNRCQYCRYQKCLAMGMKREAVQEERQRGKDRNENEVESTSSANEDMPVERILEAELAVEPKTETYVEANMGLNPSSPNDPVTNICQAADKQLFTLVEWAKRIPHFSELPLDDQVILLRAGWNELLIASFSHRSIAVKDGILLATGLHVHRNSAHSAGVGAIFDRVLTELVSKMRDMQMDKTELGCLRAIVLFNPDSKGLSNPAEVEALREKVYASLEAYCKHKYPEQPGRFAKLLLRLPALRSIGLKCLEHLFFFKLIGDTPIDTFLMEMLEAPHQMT
Sequence of Thyroid hormone receptor beta (Homo sapiens) (P10828 whole entry, looked up): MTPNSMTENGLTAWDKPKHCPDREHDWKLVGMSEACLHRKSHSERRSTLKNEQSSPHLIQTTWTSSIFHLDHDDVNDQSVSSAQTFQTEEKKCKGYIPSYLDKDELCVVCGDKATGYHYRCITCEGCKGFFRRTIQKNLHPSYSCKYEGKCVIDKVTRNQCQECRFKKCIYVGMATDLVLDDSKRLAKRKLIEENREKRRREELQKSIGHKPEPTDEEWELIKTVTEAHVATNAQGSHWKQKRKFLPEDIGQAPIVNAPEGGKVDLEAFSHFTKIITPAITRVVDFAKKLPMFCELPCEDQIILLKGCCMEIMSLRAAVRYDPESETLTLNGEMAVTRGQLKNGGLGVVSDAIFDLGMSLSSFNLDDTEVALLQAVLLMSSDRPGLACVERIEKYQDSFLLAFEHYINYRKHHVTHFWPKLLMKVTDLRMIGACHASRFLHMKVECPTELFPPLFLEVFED
Sequence of Peroxisome proliferator-activated receptor alpha (Homo sapiens) (Q07869 whole entry, looked up): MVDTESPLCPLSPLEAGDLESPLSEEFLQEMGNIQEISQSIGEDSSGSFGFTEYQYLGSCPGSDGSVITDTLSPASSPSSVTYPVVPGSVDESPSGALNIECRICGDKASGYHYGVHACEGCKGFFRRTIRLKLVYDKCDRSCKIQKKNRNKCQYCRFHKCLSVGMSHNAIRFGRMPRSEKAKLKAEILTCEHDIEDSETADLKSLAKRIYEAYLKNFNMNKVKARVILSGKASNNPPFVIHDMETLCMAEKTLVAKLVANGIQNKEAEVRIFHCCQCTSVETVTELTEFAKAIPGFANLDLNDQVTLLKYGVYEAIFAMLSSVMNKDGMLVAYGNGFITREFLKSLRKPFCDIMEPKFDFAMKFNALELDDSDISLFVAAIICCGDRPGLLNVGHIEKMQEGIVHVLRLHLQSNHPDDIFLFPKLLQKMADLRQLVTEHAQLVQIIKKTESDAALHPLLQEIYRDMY

Regarding `CS(=O)(=O)c1cc(C(F)(F)F)ccc1C(=O)c1cnoc1C1CC1`, the activation is 11.4% (inactive) in assay [1], -1.28% (inactive) in assay [8] and -0.804% (inactive) in assay [9]. Further, the max response in assay [2] is 51.3%; in [6], -9.9%; in assay [7] it was -4.05% (inactive); in assay [10] it was -3.75% (inactive); in assay [12], -9.62% (inactive); in assay [13], -14.1% (inactive). In addition, in assay [15], the max response was -4.39% (inactive). Further, the Potency result in assay [3], in [4], in assay [11] and in assay [14] was “inactive” throughout. For the same compound, the outcome in assay [5] was inactive.
For `CC(C)(C)C(=O)[C@@H](Oc1ccc(Cl)cc1)n1cncn1`, the activation in assay [1] was 6.65% (inactive); in assay [8], 0.216% (inactive); in [9], 5.12% (inactive). For the same compound, the call in assay [16] and in [5] was inactive. Also, the max response in assay [2] was 38.3%; in assay [6], -6.66%; in [7] it was 9.68% (inactive); in assay [10], -2.73% (inactive); in assay [12] it was 0.855% (inactive); in [13], -4.89% (inactive). In addition, the Potency result in assay [17], in assay [3], in assay [18], in assay [19] and in assay [11] was “inactive” each time. In addition, in [20], the activity change % (negative = inhibition) is -10.6% (inactive).
`CC(C)(C#N)N=NC(C)(C)C#N`: the figures for the activation in [1], in assay [8] and in [9] were 6.88% (inactive), -7.6% (inactive) and 3.1% (inactive), respectively. In addition, the outcome in assay [16] and in assay [5] was inactive. The max response in assay [2] is 3.24%; in assay [6] it was -2.24%; in assay [7], -0.927% (inactive); in [10], -0.208% (inactive); in assay [12], -0.383% (inactive); in [13] it was -5.77% (inactive). In assay [15], the max response is 0.774% (inactive). The Potency result in [17], in assay [4], in assay [18], in [11] and in assay [14] was “inactive” throughout.
In the case of `Cc1cc(C)nc(NC(=O)NS(=O)(=O)c2ccccc2C(=O)OC2COC2)n1`, the activation in assay [1] is 10.1% (inactive); in assay [8], 1.69% (inactive); in assay [9] it was -0.244% (inactive). Besides, the outcome in assay [16] and in assay [5] was inactive. The max response in assay [2] is 2.3%; in assay [12] it was 18% (inactive); in [13], 8.1% (inactive); in assay [15] it was -3.04% (inactive). The Potency entry in [17], in assay [3], in assay [4], in assay [18] and in assay [11] was “inactive” throughout. Moreover, the activity change % (negative = inhibition) in assay [20] was 4.53% (inactive).
On to `CCOS(=O)(=O)OCC`, for which the figures for the activation in [1], in [8] and in assay [9] were -9.13% (inactive), -2.08% (inactive) and -0.0167% (inactive), respectively. The compound was classed as inactive in assay [16] and in [5]. Moreover, the max response in assay [2] is -21.4%; in assay [6] it was -7.24%; in assay [7], 4.62% (inactive); in assay [10] it was -1.06% (inactive); in assay [12] it was -6.17% (inactive); in assay [13], 1.11% (inactive). For the same compound, the max response in [15] was 3.38% (inactive). In addition, the Potency result in assay [17], in assay [3], in assay [4], in assay [18], in assay [11] and in assay [14] was “inactive” in each case. In addition, the activity change % (negative = inhibition) in assay [20] is 3.34% (inactive).
